Shown is part of a subset that was picked to be rich in hits.
ALOX12 inh = Primary qHTS assay for inhibitors of human arachidonate 12S-lipoxygenase (ALOX12): Round 2 | Potency, µM (doses to about 108 µM), hits mostly inhibitors | 580,000 compounds, 1.1% hits | purified 12hLO, xylenol orange hydroperoxide absorbance | Polyunsaturated fatty acid lipoxygenase ALOX12 (Homo sapiens), P18054
Target sequence (P18054 whole entry, looked up): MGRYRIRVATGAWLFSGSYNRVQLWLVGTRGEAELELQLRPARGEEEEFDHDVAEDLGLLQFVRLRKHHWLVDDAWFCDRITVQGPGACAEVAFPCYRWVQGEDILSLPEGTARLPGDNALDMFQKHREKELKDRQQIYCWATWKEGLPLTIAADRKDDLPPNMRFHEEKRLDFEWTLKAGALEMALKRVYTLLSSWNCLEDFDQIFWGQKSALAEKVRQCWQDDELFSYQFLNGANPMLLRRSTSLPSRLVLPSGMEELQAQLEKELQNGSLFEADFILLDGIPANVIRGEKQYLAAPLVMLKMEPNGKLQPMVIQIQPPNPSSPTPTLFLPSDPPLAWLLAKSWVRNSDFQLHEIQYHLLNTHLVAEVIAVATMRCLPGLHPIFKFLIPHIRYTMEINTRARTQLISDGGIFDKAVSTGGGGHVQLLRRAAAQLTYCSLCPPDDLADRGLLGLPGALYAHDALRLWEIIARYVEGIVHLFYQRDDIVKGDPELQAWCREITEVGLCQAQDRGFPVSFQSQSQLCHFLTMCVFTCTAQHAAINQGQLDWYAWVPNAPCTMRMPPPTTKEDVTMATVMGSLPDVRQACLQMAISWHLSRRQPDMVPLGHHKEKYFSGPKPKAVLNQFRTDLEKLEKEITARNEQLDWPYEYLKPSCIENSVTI
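Purified human 12hLO at 150 nM in 25 mM Hepes, 0.01% Triton X-100, pH 7.0, preincubated 15 min at room temperature with compound. Reaction started with 40 uM arachidonic acid, 30 min at room temperature. Hydroperoxide measured by Fe-xylenol orange, 573/405 nm absorbance ratio.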
IL1B secr inh = qHTS for Inhibitors of Inflammasome Signaling: IL-1-beta AlphaLISA Primary Screen | AID 743279, 2014 | activity change, % at 57.5 µM | 360,000 compounds, 4.7% hits | THP-1 LPS/ATP IL-1B secretion, AlphaLISA, 16 h; active compounds read low; in the data active = activity change below about -50%; inconclusive = mostly about -30% to -49%
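THP-1 cells pretreated 1 hr with compounds (up to 57.5 uM final), then stimulated with LPS (250 ng/mL final) plus ATP (1.25 mM final); secreted IL-1B measured by AlphaLISA after 16 hr, decreased signal indicating inhibition.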
HT1080 IDH1KD tx = qHTS for induction of synthetic lethality in tumor cells producing 2HG: qHTS for the HT-1080-IDH1KD cell line | HT-1080 IDH1 knockdown viability, ATP luminescence, 48 h | Potency, µM (doses to about 46.1 µM), most hits filed as cytotoxic | 360,000 compounds, 2% hits | AID 686971, 2013
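CellTiter-Glo luminescence after 48 h compound exposure at 37 degrees C of IDH1-knockdown HT-1080 cells in 5% FBS RPMI. %Activity scaled between DMSO wells and cell-free media wells, with curves fitted and assigned curve classes.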
HT1080-NT tox = qHTS for induction of synthetic lethality in tumor cells producing 2HG: qHTS for the HT-1080-NT fibrosarcoma cell line | Potency, µM (highest dose often 46.1 µM), hits mostly cytotoxic | 360,000 compounds, 1.6% hits | HT-1080-NT fibrosarcoma viability, CellTiter-Glo ATP luminescence, 48 h | AID 686970, 2013;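 also: NT is the 2HG producing partner of a matched IDH1 knockdown line; nearly all actives have a fitted effect of over 55% in size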
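Compounds were tested in concentration-response format on HT-1080-NT cells for 48 hours at 37 degrees C. Cell viability came from CellTiter-Glo luminescence; curves were classified by r2, response magnitude and activity.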
TDP1 cell CPT = qHTS for Inhibitors of human tyrosyl-DNA phosphodiesterase 1 (TDP1): qHTS in cells in presence of CPT | chicken DT40 Tdp1-/-;hTDP1 cells + 20 nM CPT, ATP luminescence, 48 h | Potency, µM (highest dose often 46.2 µM), usual class: inhibitors | 420,000 compounds, 12% hits; also: nearly all actives have a fitted effect of over 55% in size
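Chicken DT40 Tdp1-/- cells stably complemented with human TDP1 were seeded at 400 cells/well in medium containing 20 nM camptothecin, exposed to pin-transferred compounds, and grown at 37 °C for at least 48 hr. Viability was read as ATP luminescence.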
DT40 TDP1 no CPT = qHTS for Inhibitors of human tyrosyl-DNA phosphodiesterase 1 (TDP1): qHTS in cells in absence of CPT; DT40 Tdp1-/- hTDP1 cells, no CPT, ATP luminescence, 48 h; Potency, µM (doses to about 46.2 µM), actives largely listed as inhibitors; 420,000 compounds, 15% hits; AID 686978, 2013; also: nearly all actives have a fitted effect of over 55% in size
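Growth of hTDP1-complemented DT40 Tdp1-knockout cells is measured by ATP luminescence after at least 48 hr compound exposure at 37 °C, with DMSO substituting for the 20 nM CPT used in the parallel screen.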
A number is an active result; – = inactive; ? = inconclusive; · = not tested or not shown. Unless noted, calls follow the shape of the dose curve; as a rule, active = well fitted curve in the direction sought with a large enough effect; inconclusive = small, poorly fitted or top-dose-only effect, or another doubt; inactive = no such curve, though single readings can be large; an effect the other way counts as inactive or inconclusive.

SMILES	ALOX12 inh	IL1B secr inh	HT1080 IDH1KD tx	HT1080-NT tox	TDP1 cell CPT	DT40 TDP1 no CPT
COc1ccc(CN2C(=O)CCCc3ccccc32)cc1	?	–	?	–	?	21µM
CCN(Cc1ccccc1)C(c1cc2cc(C)cc(C)c2[nH]c1=O)c1nnnn1CCOC (stereo not drawn)	–	-51.8	–	–	?	?
COc1ccccc1-c1ccc2ncnc(NCc3cnc(C)cn3)c2c1	–	·	·	·	?	18µM
COc1cccc(C(=O)NCc2coc(-c3cccs3)n2)c1OC	–	·	·	·	·	·
COc1cccc(C(=O)N2CCCC3(C2)NC(=O)N(Cc2ccc(C)cc2)C3=O)c1OC (stereo not drawn)	–	·	·	·	·	·
O=[N+]([O-])c1ccc(NNS(=O)(=O)c2cc(Cl)ccc2Cl)nc1	–	–	–	–	21µM	?
O=C(C[C@H]1C(=O)N(Cc2cccnc2)C[C@@H]1Cc1ccccc1)Nc1ccc(Br)cc1	?	?	?	?	?	14.6µM
CCNC(=O)CN1c2ccc(Br)cc2-c2ccccc2S1(=O)=O	–	·	·	·	·	·
CCn1c2ccccc2c2cc(NC(=O)CSc3nnc(-c4cccc(C)c4)o3)ccc21	–	–	–	–	?	?
CCCCCCSc1cc(C)nc2ncnn12	–	–	–	–	16µM	12µM
O=C(CCl)Nc1cccc(-c2cnc3ccccc3n2)c1	–	-96	?	?	2.9µM	2.3µM
O=C(Nc1cccc(C(F)(F)F)c1)N(Cc1ccc(Cl)cc1)CC(O)C(F)(F)F (stereo not drawn)	–	–	18.4µM	16.4µM	?	?
O=C(CCCN1C(=O)C(c2ccccc2)Oc2cccnc21)NCc1ccccc1Cl (stereo not drawn)	–	–	–	–	?	?
CCC(C(=O)Nc1ccc(C)c(Cl)c1)n1c(=O)c(-c2ccccc2NC(C)=O)nc2ccccc21 (stereo not drawn)	–	·	·	·	21µM	13µM
CCCN(CC(=O)Nc1ccccc1C)C(=O)c1ccc(-c2ccccc2)cc1	–	?	–	–	–	?
Cc1c(O)c(=O)ccn1Cc1ccccc1	?	–	–	–	23µM	18µM
O=c1c2c3nc4ccccc4nc3n(/N=C/c3ccco3)c2ncn1CCC1=CCCCC1	–	–	–	–	16µM	21µM
CC(=O)C1CCC2C3CCC4CC(=O)CCC4(C)C3C=CC12C (stereo not drawn)	–	–	–	–	–	15µM
CC(=O)c1ccc(N2CCN(S(=O)(=O)c3ccc4c5c3CC(=O)N5CC(C)S4)CC2)cc1 (stereo not drawn)	·	–	–	–	21µM	21µM
Nc1nccnc1C(=O)NCc1cc(Br)ccc1F	–	·	·	·	·	·
CC1(C(=O)NCC2CCOCC2)Cc2c(-c3cccc(C(F)(F)F)c3)ccnc2O1 (stereo not drawn)	–	–	3.66µM	?	5.17µM	3.26µM
Cc1noc(/C=C/c2nn(C)cc2Cl)c1[N+](=O)[O-]	–	-78	?	–	21µM	12µM
Cc1ccc(-n2nc(C)c3c(C(=O)NC4CCN(Cc5ccccc5)CC4)cc(C)nc32)cc1	7.1µM	·	·	·	·	·
COc1ccc(C(=O)Nc2cccc(-c3nc4ncccc4o3)c2C)cc1OC	–	–	?	?	–	?
